Measured values taken from ChEMBL document CHEMBL3988442, “University of Dundee, Small-Polar-MMV Screening Library” (2021).
For part of these data: Entries with a potency or affinity are not part of this list.

Key:
Set-up in all cases: scale not given: direction of the effect not stated beside the values
[1] = biological target: Protein translocase subunit SecA (Escherichia coli (strain K12)) (UniProt P10408); assay: Assay to Identify E. coli SecA ATPase Inhibitors; type: functional; conditions: 30 µM
[2] = biological target: T1, Ubiquitin-activating enzyme e1, putative (Leishmania donovani (strain BPK282A1)) (UniProt E9BSI1); assay: Leishmania donovani Ubiquitin Activating Enzyme (LdE1); type: functional; conditions: 30 µM
T1 sequence (whole entry): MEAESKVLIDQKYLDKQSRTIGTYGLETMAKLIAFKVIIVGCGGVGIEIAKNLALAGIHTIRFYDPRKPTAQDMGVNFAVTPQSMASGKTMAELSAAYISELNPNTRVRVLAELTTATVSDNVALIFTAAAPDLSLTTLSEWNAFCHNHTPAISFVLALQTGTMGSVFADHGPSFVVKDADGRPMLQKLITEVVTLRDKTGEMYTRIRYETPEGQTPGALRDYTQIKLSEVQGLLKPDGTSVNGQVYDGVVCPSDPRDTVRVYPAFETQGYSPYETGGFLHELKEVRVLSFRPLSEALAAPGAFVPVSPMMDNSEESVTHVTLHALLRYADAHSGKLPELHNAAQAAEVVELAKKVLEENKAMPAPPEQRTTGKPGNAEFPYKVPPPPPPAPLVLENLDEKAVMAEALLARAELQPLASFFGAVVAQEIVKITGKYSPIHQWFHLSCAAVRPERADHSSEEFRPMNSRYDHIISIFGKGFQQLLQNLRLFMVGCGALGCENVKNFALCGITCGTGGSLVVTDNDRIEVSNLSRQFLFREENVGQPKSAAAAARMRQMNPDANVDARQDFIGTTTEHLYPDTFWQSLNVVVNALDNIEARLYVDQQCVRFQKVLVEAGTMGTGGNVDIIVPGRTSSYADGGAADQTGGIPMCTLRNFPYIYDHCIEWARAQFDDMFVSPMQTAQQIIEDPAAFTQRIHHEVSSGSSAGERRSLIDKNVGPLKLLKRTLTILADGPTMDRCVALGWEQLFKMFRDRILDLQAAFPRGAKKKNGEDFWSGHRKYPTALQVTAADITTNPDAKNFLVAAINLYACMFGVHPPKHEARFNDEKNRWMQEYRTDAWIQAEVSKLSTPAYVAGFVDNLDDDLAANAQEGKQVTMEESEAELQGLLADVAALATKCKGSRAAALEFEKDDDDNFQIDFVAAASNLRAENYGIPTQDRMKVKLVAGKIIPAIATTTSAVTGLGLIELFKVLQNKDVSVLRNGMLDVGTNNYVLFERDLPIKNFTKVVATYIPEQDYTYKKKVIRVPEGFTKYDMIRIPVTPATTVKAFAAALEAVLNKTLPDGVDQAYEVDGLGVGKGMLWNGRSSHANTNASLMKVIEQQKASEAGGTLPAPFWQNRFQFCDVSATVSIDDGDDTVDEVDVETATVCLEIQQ

[3] = biological target: T2, Aspartate--tRNA(Asp/Asn) ligase (Mycobacterium tuberculosis (strain ATCC 25618 / H37Rv)) (UniProt P9WFW3); assay: Assay for Asp RNA synthetase-1 from Mycobacterium tuberculosis; type: functional; conditions: 30 µM; further: in the data most compounds retested in dose-response had high values
T2 sequence (whole entry): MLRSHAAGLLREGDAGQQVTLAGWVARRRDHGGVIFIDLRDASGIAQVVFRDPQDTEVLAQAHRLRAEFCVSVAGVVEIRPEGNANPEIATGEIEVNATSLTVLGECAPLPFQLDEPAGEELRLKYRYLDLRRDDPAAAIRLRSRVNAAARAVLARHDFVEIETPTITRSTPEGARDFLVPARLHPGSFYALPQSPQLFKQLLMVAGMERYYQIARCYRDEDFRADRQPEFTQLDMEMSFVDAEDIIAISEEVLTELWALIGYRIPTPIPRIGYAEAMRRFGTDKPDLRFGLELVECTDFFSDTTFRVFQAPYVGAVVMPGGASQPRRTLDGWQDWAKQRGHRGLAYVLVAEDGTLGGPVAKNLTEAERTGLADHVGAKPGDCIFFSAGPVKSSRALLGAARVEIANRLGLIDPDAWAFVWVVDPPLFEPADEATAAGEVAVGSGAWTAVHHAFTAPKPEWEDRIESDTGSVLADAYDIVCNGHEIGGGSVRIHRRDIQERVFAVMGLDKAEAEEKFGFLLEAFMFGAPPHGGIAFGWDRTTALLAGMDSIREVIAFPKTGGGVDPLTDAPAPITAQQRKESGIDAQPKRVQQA

[4] = biological target: AMP-activated protein kinase, AMPK (Homo sapiens) (UniProt P54646+O43741+P54619+Q9UGJ0+Q9Y478+Q13131+Q9UGI9); assay: AMP-dependent Kinase enzyme assay. An in vitro enzyme assay that detects ADP turnover that is directly proportional to AMPK activity. This uses naive AMPK that is activated during the assay with MK-8722; type: functional; conditions: 30 µM
[5] = biological target: Sialic acid-binding Ig-like lectin 9 (Homo sapiens) (UniProt Q9Y336); assay: Hs-Siglec9 ALPHAscreen SOP 20170721; conditions: 10 µM
Trypanosoma cruzi = assay: Trypanosoma cruzi phosphomannomutase and mannose-1-phosphate guanylyltransferase assay; type: functional; conditions: 10 µM
[6] = biological target: T3, Arginase-2, mitochondrial (Homo sapiens) (UniProt P78540); assay: in vitro enzyme assay to detect the production of urea directly proportional to the activity of Arginase II; type: functional; conditions: 33.3 µM; further: in the data most compounds retested in dose-response had high values
T3 sequence (whole entry): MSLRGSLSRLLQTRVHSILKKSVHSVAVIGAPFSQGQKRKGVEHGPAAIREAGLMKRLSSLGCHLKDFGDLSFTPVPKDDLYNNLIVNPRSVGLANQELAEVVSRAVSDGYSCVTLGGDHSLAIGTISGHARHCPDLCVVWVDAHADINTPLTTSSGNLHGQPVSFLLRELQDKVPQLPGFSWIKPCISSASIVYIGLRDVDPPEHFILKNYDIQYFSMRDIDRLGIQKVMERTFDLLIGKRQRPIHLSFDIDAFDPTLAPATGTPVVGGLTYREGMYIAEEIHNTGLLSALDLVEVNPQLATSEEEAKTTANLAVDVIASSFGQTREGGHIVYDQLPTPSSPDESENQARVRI

[7] = biological target: T4, Proteasome subunit beta (Trypanosoma cruzi) (UniProt O96673); assay: Trypanosoma cruzi proteasome chymotrypsin-like activity (TcProtChymo) assay.; further: in the data most compounds retested in dose-response had high values; type: functional; conditions: 9.37 µM
T4 sequence (whole entry): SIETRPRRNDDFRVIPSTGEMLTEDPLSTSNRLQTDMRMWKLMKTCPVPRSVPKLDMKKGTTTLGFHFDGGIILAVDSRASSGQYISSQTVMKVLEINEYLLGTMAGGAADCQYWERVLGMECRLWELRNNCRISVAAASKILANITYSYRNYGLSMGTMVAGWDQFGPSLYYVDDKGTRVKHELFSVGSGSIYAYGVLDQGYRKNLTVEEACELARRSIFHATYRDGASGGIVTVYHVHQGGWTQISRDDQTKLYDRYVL

Homo sapiens = species: Homo sapiens; assay: To identify inhibition of the IFN signalling (Jak-Stat) pathway via expression of an eGFP reporter gene under the control of an IFN-stimulated response element (ISRE) containing MxA promoter.; type: functional; conditions: 30 µM
[8] = biological target: Shiga toxin 2 (Escherichia coli O157:H7) (UniProt P09385+P09386); assay: E. coli 0.157:H7 Shiga Toxin SOP - stx2 screening assay; type: functional; conditions: 30 µM
[9] = biological target: T5, Tyrosyl-tRNA synthetase, putative (Trypanosoma cruzi (strain CL Brener)) (UniProt Q4DSP6); assay: Trypanosoma cruzi tyrosyl tRNA synthetase (TcYRS) _High Tyrosine SOP; type: functional; conditions: 30 µM; further: in the data most compounds retested in dose-response had high values
T5 sequence (whole entry): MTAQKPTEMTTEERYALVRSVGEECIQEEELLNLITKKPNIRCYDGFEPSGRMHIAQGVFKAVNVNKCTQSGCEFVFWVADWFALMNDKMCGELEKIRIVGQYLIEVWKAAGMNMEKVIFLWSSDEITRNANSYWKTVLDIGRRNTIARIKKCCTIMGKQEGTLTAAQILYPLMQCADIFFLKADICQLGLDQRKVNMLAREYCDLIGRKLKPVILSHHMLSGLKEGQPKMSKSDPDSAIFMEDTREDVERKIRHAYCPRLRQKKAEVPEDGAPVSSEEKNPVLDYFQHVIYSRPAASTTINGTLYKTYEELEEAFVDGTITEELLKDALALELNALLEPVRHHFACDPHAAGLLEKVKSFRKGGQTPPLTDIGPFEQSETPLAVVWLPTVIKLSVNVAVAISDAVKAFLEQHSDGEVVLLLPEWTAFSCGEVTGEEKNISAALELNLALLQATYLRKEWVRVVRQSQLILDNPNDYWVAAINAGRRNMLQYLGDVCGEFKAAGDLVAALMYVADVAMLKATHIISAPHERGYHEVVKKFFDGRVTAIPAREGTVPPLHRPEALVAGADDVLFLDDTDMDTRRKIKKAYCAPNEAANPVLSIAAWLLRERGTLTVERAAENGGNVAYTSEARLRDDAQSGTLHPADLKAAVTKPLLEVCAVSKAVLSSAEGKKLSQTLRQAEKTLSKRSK

[10] = biological target: T5, Tyrosyl-tRNA synthetase, putative (Trypanosoma cruzi (strain CL Brener)); assay: Trypanosoma cruzi tyrosyl tRNA synthetase (TcYRS) SOP; type: functional; conditions: 30 µM
[11] = biological target: Chromo domain-containing protein 1 (Saccharomyces cerevisiae (strain ATCC 204508 / S288c) (Baker's yeast)) (UniProt P32657); assay: ScCHD-1 Enzyme Inhibition Assay; type: functional; conditions: 30 µM; further: in the data most compounds retested in dose-response had high values
Chain of Chromo domain-containing protein 1 (Saccharomyces cerevisiae (strain ATCC 204508 / S288c) (Baker's yeast)) (P32657 whole entry, the tested form may be a part): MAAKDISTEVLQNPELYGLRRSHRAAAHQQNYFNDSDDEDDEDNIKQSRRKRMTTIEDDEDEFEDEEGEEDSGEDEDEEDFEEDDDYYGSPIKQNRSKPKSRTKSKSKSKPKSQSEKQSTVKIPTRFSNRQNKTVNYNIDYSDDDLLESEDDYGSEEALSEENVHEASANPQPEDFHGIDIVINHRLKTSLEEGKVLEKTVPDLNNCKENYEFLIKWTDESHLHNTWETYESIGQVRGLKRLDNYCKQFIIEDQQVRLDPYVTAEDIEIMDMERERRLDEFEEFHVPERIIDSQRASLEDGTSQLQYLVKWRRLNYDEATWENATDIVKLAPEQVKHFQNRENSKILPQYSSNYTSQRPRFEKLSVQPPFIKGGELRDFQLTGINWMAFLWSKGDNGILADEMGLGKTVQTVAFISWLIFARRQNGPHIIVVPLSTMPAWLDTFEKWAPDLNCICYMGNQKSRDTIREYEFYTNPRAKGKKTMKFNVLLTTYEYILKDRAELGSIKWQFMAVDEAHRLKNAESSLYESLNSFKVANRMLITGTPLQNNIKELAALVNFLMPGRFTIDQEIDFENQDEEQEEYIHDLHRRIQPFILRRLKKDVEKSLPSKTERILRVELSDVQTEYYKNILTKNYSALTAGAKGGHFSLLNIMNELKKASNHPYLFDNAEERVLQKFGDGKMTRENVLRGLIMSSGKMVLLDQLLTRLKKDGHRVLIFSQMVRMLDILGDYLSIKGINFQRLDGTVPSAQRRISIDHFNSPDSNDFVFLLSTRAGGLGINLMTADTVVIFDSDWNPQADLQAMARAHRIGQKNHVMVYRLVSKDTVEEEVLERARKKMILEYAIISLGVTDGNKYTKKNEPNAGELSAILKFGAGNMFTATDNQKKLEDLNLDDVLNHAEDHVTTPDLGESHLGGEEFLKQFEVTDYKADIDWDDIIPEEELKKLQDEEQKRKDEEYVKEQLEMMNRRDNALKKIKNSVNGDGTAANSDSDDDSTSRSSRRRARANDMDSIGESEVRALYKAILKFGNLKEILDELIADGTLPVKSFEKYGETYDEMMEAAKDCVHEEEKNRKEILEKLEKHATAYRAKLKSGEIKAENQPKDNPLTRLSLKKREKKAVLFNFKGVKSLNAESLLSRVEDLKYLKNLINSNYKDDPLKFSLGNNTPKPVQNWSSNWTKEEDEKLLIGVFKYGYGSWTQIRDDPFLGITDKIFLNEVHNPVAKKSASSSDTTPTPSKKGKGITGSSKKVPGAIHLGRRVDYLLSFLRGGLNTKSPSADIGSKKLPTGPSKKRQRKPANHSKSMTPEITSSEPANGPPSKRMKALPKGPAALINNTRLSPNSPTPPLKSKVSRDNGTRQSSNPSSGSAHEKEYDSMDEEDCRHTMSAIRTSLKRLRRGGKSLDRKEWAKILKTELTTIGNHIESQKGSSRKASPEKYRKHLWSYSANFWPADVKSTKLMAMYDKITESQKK

Chain of Protein translocase subunit SecA (Escherichia coli (strain K12)) (P10408 whole entry): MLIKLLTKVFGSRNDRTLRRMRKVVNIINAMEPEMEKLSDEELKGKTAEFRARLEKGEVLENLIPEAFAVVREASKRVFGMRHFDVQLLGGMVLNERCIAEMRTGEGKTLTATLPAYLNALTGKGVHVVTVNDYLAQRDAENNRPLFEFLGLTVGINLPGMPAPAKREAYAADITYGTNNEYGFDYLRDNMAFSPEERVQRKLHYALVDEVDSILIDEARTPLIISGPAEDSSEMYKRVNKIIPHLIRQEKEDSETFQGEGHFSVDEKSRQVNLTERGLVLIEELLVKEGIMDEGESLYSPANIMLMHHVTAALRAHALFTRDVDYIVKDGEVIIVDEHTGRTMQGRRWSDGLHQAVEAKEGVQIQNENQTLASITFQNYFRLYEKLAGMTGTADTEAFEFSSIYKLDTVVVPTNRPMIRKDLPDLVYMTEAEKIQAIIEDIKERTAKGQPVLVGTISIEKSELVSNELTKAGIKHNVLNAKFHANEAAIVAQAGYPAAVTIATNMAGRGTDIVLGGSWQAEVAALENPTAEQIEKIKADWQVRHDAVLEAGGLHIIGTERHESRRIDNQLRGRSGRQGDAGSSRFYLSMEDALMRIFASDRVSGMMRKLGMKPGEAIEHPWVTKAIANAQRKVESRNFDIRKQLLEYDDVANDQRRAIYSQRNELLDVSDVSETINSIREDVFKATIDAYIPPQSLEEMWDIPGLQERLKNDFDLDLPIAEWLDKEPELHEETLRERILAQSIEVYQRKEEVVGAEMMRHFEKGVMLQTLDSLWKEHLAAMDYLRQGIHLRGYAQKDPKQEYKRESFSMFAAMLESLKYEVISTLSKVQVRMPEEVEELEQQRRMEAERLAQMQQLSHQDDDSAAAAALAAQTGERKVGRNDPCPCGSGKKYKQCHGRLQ
Chain of Sialic acid-binding Ig-like lectin 9 (Homo sapiens) (Q9Y336 whole entry): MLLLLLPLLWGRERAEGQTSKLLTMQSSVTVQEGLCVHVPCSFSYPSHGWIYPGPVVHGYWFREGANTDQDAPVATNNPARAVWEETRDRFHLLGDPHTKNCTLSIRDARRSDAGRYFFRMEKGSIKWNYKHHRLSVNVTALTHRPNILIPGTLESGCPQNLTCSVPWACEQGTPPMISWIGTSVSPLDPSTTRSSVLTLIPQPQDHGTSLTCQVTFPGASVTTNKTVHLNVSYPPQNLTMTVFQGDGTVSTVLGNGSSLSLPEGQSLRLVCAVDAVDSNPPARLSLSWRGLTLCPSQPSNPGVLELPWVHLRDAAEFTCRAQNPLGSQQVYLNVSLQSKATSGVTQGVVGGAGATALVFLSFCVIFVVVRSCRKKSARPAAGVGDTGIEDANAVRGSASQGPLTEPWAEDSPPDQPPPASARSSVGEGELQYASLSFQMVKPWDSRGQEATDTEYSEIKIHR

| SMILES | Percent Effect [1] [%] | Percent Effect [2] [%] | Percent Effect [3] [%] | Percent Effect [4] [%] | Percent Effect [5] [%] | Percent Effect (Trypanosoma cruzi) [%] | Percent Effect [6] [%] | Percent Effect [7] [%] | Percent Effect (Homo sapiens) [%] | Percent Effect [8] [%] | Percent Effect [9] [%] | Percent Effect [10] [%] | Percent Effect [11] [%] |
| --- | --- | --- | --- | --- | --- | --- | --- | --- | --- | --- | --- | --- | --- |
| CNC(=O)CN1CCOCC2(CCCN(Cc3cccnc3)C2)C1 (stereo not given) | -1.67 | -2.7 | 2.13 | 2.03 | -2.12 | -4.1 | -0.833 | 0.93 | -2.53 | -22.5 | 6.93 | 1.22 | 3.52 |
| Cc1ccccc1CC(=O)N1CCN(C2CCOC2=O)CC1 (stereo not given) | -3.96 | 13.5 | -0.136 | -7.8 | 2.56 | -5.75 | -2.81 | 7.03 | 11.9 | 23.2 | 10.3 | 16.1 | -7.37 |
| Cc1nnc([C@H]2CC[C@@H]3[C@@H](CCN3Cc3c(C)noc3C)O2)o1 | -0.00919 | 8 | 2.12 | 3.84 | -0.659 | -5.79 | -54.3 | 11.4 | -18.2 | -1.17 | 6.25 | 22.5 | -6.76 |
| O=C1CC2(CCN(Cc3ccccn3)C2)CN1c1cncnc1 (stereo not given) | -0.821 | 0 | -1.45 | 2.73 | -3.03 | -1.66 | 0.319 | 16.1 | -0.29 | -1.07 | 2.16 | 5.13 | 5.33 |
| c1ccc(OC[C@]23COC[C@H]2CN(Cc2ccoc2)C3)nc1 | -3.19 | 10.7 | -2.04 | -1.7 | 1.05 | 4.05 | -57.9 | 12.1 | -8.07 | -23.7 | 3.12 | 17.5 | -6.62 |
| Cc1nnc(N2CCCC3(CN(Cc4ccncc4)CCO3)C2)o1 (stereo not given) | 3.96 | 5.48 | -2.96 | 0.217 | 8.21 | -4.76 | -2 | 20.3 | 6.92 | -16.9 | 4.17 | 16.1 | 0.771 |
| COC[C@]12COC[C@H]1CN(Cc1cccnc1OC)C2 | -3.99 | 9.33 | -1.36 | 1.98 | 1.86 | -4.32 | -8.63 | 18.7 | -3.88 | -17.2 | 7.41 | 5.13 | -3.25 |
| CCS(=O)(=O)NC[C@]12COC[C@H]1CN(Cc1cc(C)on1)C2 | -3.29 | 0 | -3.83 | 4.08 | 3.76 | -0.684 | 4.14 | 20.9 | -25 | 1.54 | 5.41 | 12.8 | -1.96 |
| O=C1CSC(c2ccsc2)c2sccc2N1 (stereo not given) | -4.83 | -57.3 | 4.27 | 7.24 | 10.3 | -3.34 | -4.4 | 7.21 | 6.1 | 5.43 | -1.06 | -2.56 | 106 |
| Cc1noc([C@@H]2C[C@H]3CN(Cc4cc(C)on4)C[C@H]3O2)n1 | -0.923 | 10.4 | 2.67 | 5.31 | -5.26 | -4.63 | 9.68 | 12.4 | 10.4 | -9.84 | 3.17 | 6.41 | -8.87 |
| Cc1noc(C)c1CN1CCOC2(CCCN(c3nccs3)C2)C1 (stereo not given) | -8.9 | 8 | 7.92 | 26.5 | 1.44 | -6.18 | -56.1 | 2.91 | 21.7 | -14.3 | -7.29 | -30 | -4.72 |
| CC(C)N1CCOCC2(CN(Cc3ccccn3)CCO2)C1 (stereo not given) | -1.27 | 10.4 | 5.23 | 2.61 | -0.373 | -2.86 | 5.81 | 3.65 | 5.84 | -12.2 | 6.35 | 3.85 | -3.65 |
| CN(CCc1ccc(F)cc1)Cc1nc2c(cnn2C)c(=O)[nH]1 | -6.94 | 21.1 | -1.46 | -5.8 | 1.02 | 2.33 | -6.47 | 14.5 | 2.88 | 14.7 | 10.3 | 23.5 | -6.22 |
| Cn1cc(N2C(=O)CC[C@@H]3[C@H]2CCN3Cc2ccncc2)cn1 | -1.29 | 2.67 | -1.89 | -2.47 | 5.41 | -0.193 | -56.1 | 9.06 | -8.54 | -20.8 | 5.21 | 12.5 | -7.17 |
| Cc1n[nH]c2c1C(c1ccsc1)SCC(=O)N2 (stereo not given) | 0.859 | 15.6 | 6.57 | 7.18 | -13.4 | -4.24 | 0.645 | 16 | 19.9 | 1.07 | 5.29 | 6.41 | -7.85 |
